GDH-TPI inh: GDH-TPI coupling enzyme inhibitors, primary screen, artefact control for M. tuberculosis FBA inhibitor project, biochemical, absorbance, full deck; GDH-TPI coupled enzyme counterscreen, NADH absorbance; inhibition, % at 4.8 µM; hit rate 1.2% among 360,000; in the data active = inhibition above about 30%;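 also: 0% = DMSO wells and 100% = wells lacking the enzyme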
Mtb betalactam: beta-lactam sensitization of Mtb H37Rv, H37Rv | M. tuberculosis H37Rv growth with meropenem, percent inhibition | AID 434955, 2010 | hit rate 0.27% among 330,000 | inhibition, % at 25 µM; call rule not given here;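 also: growth measured after seven days incubation then overnight dye step; 0% = bacteria only wells and 100% = bacteria with antibiotic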
UGM FP inh: M. tuberculosis UGM enzyme inhibitors, primary screen, biochemical, fluorescence polarization, single point | purified UGM, fluorescence polarization probe displacement | hit rate 0.06% among 320,000 | inhibition, % at 10 µM; in the data active = inhibition above about 10%, passing the limit was not always enough
RecA intein inh: Mtb RecA intein splicing inhibitors, primary screen, biochemical, fluorescence, HTS | hit rate 0.75% among 290,000 | cell-free RecA intein splicing | Protein RecA (Mycobacterium tuberculosis (strain ATCC 25618 / H37Rv)), P9WHJ3 | inhibition, % (test concentration not listed); in the data active = inhibition above about 30%;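 also: 0% = vehicle wells and 100% = reference inhibitor control wells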
Rv3671c inh: Rv3671c serine protease inhibitors, primary screen, biochemical, fluorescence polarization, M. tuberculosis H37Rv; P9WHR9; inhibition, % at 5.96 µM; hit rate 0.048% among 320,000; AID 2606, 2010; in the data active = inhibition above about 38%;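 also: extracellular domain of Rv3671c used as enzyme; 0% = enzyme with DMSO and 100% = no enzyme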
Target sequence (P9WHR9 whole entry, looked up, the tested form may be a part): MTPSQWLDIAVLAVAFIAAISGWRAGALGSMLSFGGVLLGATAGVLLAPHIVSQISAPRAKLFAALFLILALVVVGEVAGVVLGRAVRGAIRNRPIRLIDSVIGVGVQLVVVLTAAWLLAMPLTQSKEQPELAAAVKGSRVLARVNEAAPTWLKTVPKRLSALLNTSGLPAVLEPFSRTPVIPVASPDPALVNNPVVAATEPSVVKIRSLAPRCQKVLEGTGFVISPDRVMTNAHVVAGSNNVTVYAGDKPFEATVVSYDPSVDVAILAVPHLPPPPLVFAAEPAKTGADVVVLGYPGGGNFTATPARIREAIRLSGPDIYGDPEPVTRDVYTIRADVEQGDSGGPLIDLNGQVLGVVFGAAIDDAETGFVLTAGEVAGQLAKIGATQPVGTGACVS
FBA Mtb inh: Mtb FBA enzyme inhibitors, primary screen, biochemical, fluorescence, strain H37Rv. Fructose-bisphosphate aldolase (Mycobacterium tuberculosis (strain ATCC 25618 / H37Rv)), …. purified M. tuberculosis FBA, fluorescence read-out. inhibition, % at 1 µM. hit rate 2.3% among 360,000; in the data active = inhibition above about 27%;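 also: 0% = vehicle and 100% = reference inhibitor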
* = called active by the depositor; i = inactive; x = no result given; + = active, no number. Shown are actives, neighbours in structure and some others; about 4% of the full set was active somewhere.

SMILES | GDH-TPI inh | Mtb betalactam | UGM FP inh | RecA intein inh | Rv3671c inh | FBA Mtb inh
O=C(O)c1cccc(Cn2c(Cl)c(/C=N/NC(=O)c3ccccc3)sc2=O)c1 | 55.5* | 0.3 | -0.8 | 2.3 | 0.3 | -7.0
CCc1cc(=O)oc2c(C)c(O)c(CN3CCCCC3)cc12 | 32.0* | -1.7 | 2.1 | i | -4.4 | +
COC(=O)C(C)Oc1cc(OC(C)C(=O)OC)c2c(C)c(Cl)c(=O)oc2c1 (stereo not drawn) | 11.4 | 43.6 | 1.8 | 2.6 | 0.7 | +
O=C1CCCC2=C1CC(C(=O)OCc1ccccc1)C(=O)N2Cc1ccccc1 (stereo not drawn) | 7.3 | x | x | x | x | 0.1
COc1ccc2cc3cc(C(=O)NCCCN4CCOCC4)oc3nc2c1 | 33.5* | 10.8 | -0.8 | -5.5 | -7.4 | +
Cc1ccc(S(=O)(=O)/N=C/N(C)C)cc1 | 7.8 | -9.9 | x | -3.6 | -5.0 | 1.7
Cc1c(NS(=O)(=O)c2ccc([N+](=O)[O-])cc2)c(=O)n(-c2ccccc2)n1C | 10.0 | 0.1 | 1.1 | 2.5 | 2.8 | 2.5
O=c1[nH]cnc2ncc(-c3ccc(O)cc3)nc12 | 29.2 | -5.0 | -6.3 | -2.1 | 4.3 | -1.7
O=C(Cc1ccccc1)Nc1ccccc1C(=O)Nc1ccccc1 | 10.5 | 11.6 | 3.2 | 0.4 | 7.3 | 2.8
O=C(CN1CCOCC1)N/N=C/c1ccc(-c2ccc(C(=O)O)cc2)o1 | 35.4* | 3.8 | -0.4 | -1.9 | 1.8 | 6.3
OCCCCCCNc1ccc(CCO)cc1 | x | x | x | x | x | 0.8
COc1ccc(Cl)cc1-n1c(N)c(C(N)=O)sc1=S | 37.1* | 16.2 | 0.8 | 1.0 | 0.4 | 0.7
CC(=O)NC(CSC(CC(=O)c1ccco1)c1ccc(C)cc1)C(=O)O (stereo not drawn) | 31.4* | 64.3 | -2.1 | 2.7 | 7.9 | 5.4
O=[N+]([O-])c1cnccc1Nc1cccc(F)c1 | 11.4 | -2.1 | 0.4 | 3.0 | -3.4 | -0.5
O=C(O)COc1ccc2c3c(c(=O)oc2c1)CCCC3 | 6.4 | -1.7 | 2.0 | -3.3 | -4.3 | 0.4
COc1cccc2[nH]c3c(N4CCC5(CC4)OCCO5)ncnc3c12 | 11.7 | 2.7 | 3.1 | -2.9 | -4.2 | 149.0*
Cc1ccc(S(=O)(=O)NC(=O)c2ccc(-c3ccc(-c4ccccc4)cc3)o2)c(C)c1 | x | -4.1 | 1.2 | 36.4* | -14.1 | x
O=C(C1CCCCC1)N1CCN=C1SCc1cccc([N+](=O)[O-])c1 | 3.1 | 1.0 | -1.3 | 3.8 | 3.6 | 2.2
CC1(C)OC1COc1c2ccoc2cc2oc(=O)ccc12 (stereo not drawn) | 1.3 | -4.7 | 0.0 | -1.3 | 7.2 | 4.5
O=C(O)c1ccc2oc(=O)c(S(=O)(=O)c3ccccc3)cc2c1 | 24.8 | -2.6 | -2.1 | -1.5 | -8.4 | -0.7
O=[N+]([O-])c1cc(Cl)cc(/C=N/Nc2nc3ccccc3s2)c1O | 1.9 | 100.2 | 0.3 | -0.7 | 8.0 | -0.7
CCOc1ccc(NC(=O)CN(C)Cc2ccc3c(c2)OCO3)cc1S(=O)(=O)N1CCCC1 | -0.4 | -1.3 | 1.3 | x | 0.3 | -2.1
Cc1cccc(C2=NN(c3ccc(Br)cc3)[C@@H](C(=O)N3CCOC3=O)[C@@H]2c2ccccc2)c1 | 17.3 | x | x | x | x | 28.1*
CCOC(=O)c1cc2c(=O)n3ccccc3nc2n(CCCOC)c1=NC(=O)C(C)(C)C | 16.4 | 4.4 | -1.3 | i | -2.4 | +
O=c1cc(-c2ccc(O)c(-c3c(O)cc(O)c4c(=O)cc(-c5ccc(O)cc5)oc34)c2)oc2cc(O)cc(O)c12 | 33.5* | -8.4 | 1.4 | 5.8 | -41.1 | -1.2
SMILES | GDH-TPI inh | Mtb betalactam | UGM FP inh | RecA intein inh | Rv3671c inh | FBA Mtb inh
Cc1cc(=O)oc2cc(OCC(=O)NCCCN3CCCC3=O)ccc12 | 10.1 | 2.3 | 1.0 | -1.4 | -7.2 | 17.9
COc1ccc(CCNC(=O)c2cc3c(=O)n4ccccc4nc3n(Cc3ccco3)c2=N)cc1OC | -3.1 | 8.6 | -2.2 | -8.2 | 1.4 | -1.8
Cc1ccc(C(=O)CSc2nc3ccc(C(=O)NCCN4CCCCC4)cc3c(=O)[nH]2)cc1 | 0.9 | -10.4 | -0.1 | 0.4 | -17.1 | -0.5
c1ccc(COc2ccc(-c3cc4nc(NCCOc5ccccc5)ccn4n3)cc2)cc1 | 28.9 | x | x | x | x | 11.4
O=Cc1ccc(-c2cccs2)s1 | 27.6 | x | x | x | x | +
CCOc1ccc(Cc2onc3c2C(=O)CCC3)cc1OCC | 1.3 | 1.9 | 0.2 | 1.1 | 1.9 | +
COc1ccc(CNCc2c(O)c(Cl)cc3c(C)c(C)c(=O)oc23)c(OC)c1 | 18.0 | -7.0 | 1.4 | -394.0 | -3.5 | +
COc1ccc(C(=O)COC(=O)c2cc3ccccc3oc2=O)c(OC)c1 | 6.3 | 46.4 | 0.8 | x | -0.5 | 6.2
O=c1[nH]nc(N/N=C/c2ccc(Cl)cc2Cl)c(=O)[nH]1 | 37.5* | 5.1 | 2.1 | -5.7 | 4.6 | 0.3
Cc1ccc(S(=O)(=O)NC(C(=O)Oc2ccc3ccc(=O)oc3c2)c2ccccc2)cc1 (stereo not drawn) | 24.7 | 11.2 | 0.1 | -81.7 | -10.8 | +
C[n+]1ccccc1/C=C/c1c(F)cccc1F | 44.8* | -3.0 | -2.2 | 1.8 | x | -1.2
CC(=O)O[C@H]1[C@@H](O)[C@H](O)[C@H](Oc2c(O)c(C)c3c4c2[C@@H](C)CC[C@@H]4[C@@H](C)C[C@@H]3C=C(C)C)O[C@H]1C | -0.7 | x | x | x | x | -0.6
O=Cc1ccc(OC(=O)C2CC(=O)N(c3ccc(F)cc3)C2)cc1 (stereo not drawn) | 31.1* | 5.4 | 0.1 | 4.6 | -5.9 | -0.9
NC(=O)N/N=C/c1ccc(-c2ccc(S(=O)(=O)Nc3ncccn3)cc2)o1 | 37.0* | x | x | x | x | 8.9
O=C(Nc1ccccc1)c1cc(C2CCCCN2C(=O)OCCF)on1 (stereo not drawn) | -14.6 | x | x | x | x | -0.5
Cc1ccc(CN2CCSc3ccc(C(=O)NC4CCCC4)cc32)cc1 | -2.7 | -3.2 | -0.2 | 0.7 | -2.8 | 7.0
CCOC(=O)c1c(C)[nH]sc1=S | 29.4 | x | x | -0.1 | x | 1.3
Cc1ccc(S(=O)(=O)N2CCOC23CCN(C(=O)C(=O)NCCC(C)C)CC3)cc1 | -2.5 | -2.0 | -1.2 | 2.6 | 3.2 | -1.1
CC(=O)Nc1ccc(S(=O)(=O)Nc2nc3ccccc3nc2Nc2ccc(N)cc2)cc1 | 31.2* | 10.8 | 0.8 | -8.2 | 2.2 | 8.2
CN(C)/C=N/c1nc2nccc(-c3cccs3)n2n1 | 27.9 | -3.8 | 0.6 | -19.4 | 1.3 | 188.0*
O=C(COC(=O)CN1CCSC1=O)Nc1ccc(F)cc1Cl | 1.0 | 3.6 | 0.6 | x | 0.5 | 1.7
Cn1c(C(=O)NCc2ccccn2)cc2c(=O)n3ccccc3nc21 | 26.7 | -3.5 | 0.1 | -238.9 | -6.6 | 196.3*
